Bioassay records from PubChem BioAssay.
Sampled rows, rich in hits. Any-hit rate of the full collection: about 17%.
TGFb inhibitor: blocks TGF-b signaling; actives 1.2% (n = 410,000); HepG2 CAGA-GFP TGF-b/SMAD3 reporter, GFP fluorescence, 18 h; TGF-beta stimulated, 500 pg/mL final; AID 588855; Potency, µM (series often up to 46.1 µM), hits mostly inhibitors; note: nearly all actives have a fitted effect of over 65% in size
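Smad-responsive CAGA-GFP expression was quantified in HEPG2 cells exposed to compounds and 500 pg/mL final TGF-beta for 18 h at 37 degrees C; unstimulated wells defined full inhibition.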
DT40 TDP1 CPT: growth inhibition of DT40 Tdp1-/-;hTDP1 cells with camptothecin (screen for TDP1 inhibitors) | chicken DT40 Tdp1-/-;hTDP1 cells + 20 nM CPT, ATP luminescence, 48 h | actives 12% (n = 420,000) | AID 686979 | Potency, µM (top dose mostly 46.2 µM), actives largely listed as inhibitors; note: nearly all actives have a fitted effect of over 55% in size
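Chicken DT40 Tdp1-/- cells complemented with human TDP1, 400 cells/well, exposed to compounds plus 20 nM camptothecin for at least 48 h at 37 C; viability read as ATP content by CellTiter-Glo luminescence.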
HT1080NT lethal: kills 2HG-producing HT-1080-NT fibrosarcoma cells; Potency, µM (titrated, usually from 46.1 µM), hits mostly cytotoxic; HT-1080-NT fibrosarcoma viability, CellTiter-Glo ATP luminescence, 48 h; actives 1.6% (n = 360,000);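 note: NT is the 2HG producing partner of a matched IDH1 knockdown line; nearly all actives have a fitted effect of over 55% in size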
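Viability of the 2HG-overproducing fibrosarcoma line after 48 hours of compound exposure at 37 degrees C was determined by luminescence with CellTiter-Glo, and concentration-effect curves were then fitted and categorized.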
TDP1 cell noCPT: qHTS for Inhibitors of human tyrosyl-DNA phosphodiesterase 1 (TDP1): qHTS in cells in absence of CPT; DT40 Tdp1-/- hTDP1 cells, no CPT, ATP luminescence, 48 h; Potency, µM (highest dose often 46.2 µM), hits mostly inhibitors; actives 15% (n = 420,000); note: nearly all actives have a fitted effect of over 55% in size
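Stably hTDP1-transfected Tdp1-null chicken DT40 cells were treated with library compounds minus camptothecin and grown for at least 48 hr at 37 °C, after which cellular ATP was quantified by luminescence.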
HT1080 IDH1KD tx: kills HT-1080 cells with IDH1 knockdown; HT-1080 IDH1 knockdown viability, ATP luminescence, 48 h; Potency, µM (doses to about 46.1 µM), most hits filed as cytotoxic; actives 2% (n = 360,000); AID 686971
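% activity derives from luminescence (CellTiter-Glo), normalised to DMSO and no-cell wells. HT-1080-IDH1KD cells, 750/well, had 48 h compound exposure at 37 °C.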
HepG2 tox: counter-screen for TGF-b inhibitors: cytotoxicity in HepG2 cells. HepG2 CAGA-GFP viability, ATP luminescence, 18 h. Potency, µM (series often up to 46.1 µM), most hits filed as cytotoxic. actives 0.76% (n = 410,000). AID 588856
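CellTiter-Glo luminescence gave cytotoxicity after 18 hours at 37 degrees C. The cells were HepG2 CAGA-GFP in 1% FBS DMEM, stimulated with 500 pg/mL TGF-beta after compound addition. %Activity was normalised to no-cell wells (complete cell-killing) and DMSO (no toxicity), and curves were fitted and classified.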
Numbers stand for hits; – = inactive; ? = inconclusive; · = not tested or not shown; [ ] = remark or other dose. Calls come from the whole dose curve; as a rule, active = well fitted curve in the direction sought with a large enough effect; inconclusive = small, poorly fitted or top-dose-only effect, or another doubt; inactive = no such curve, though single readings can be large; an effect the other way counts as inactive or inconclusive.

SMILES	TGFb inhibitor	DT40 TDP1 CPT	HT1080NT lethal	TDP1 cell noCPT	HT1080 IDH1KD tx	HepG2 tox
O=S(=O)(c1ccc(Cl)cc1)N1CCN=C1SCc1cccc(Cl)c1	?	?	–	?	–	–
O=C(Nc1ccc(S(=O)(=O)N2CCOCC2)cc1)c1ccc(S(=O)(=O)N2CCOCC2)cc1	–	–	–	–	–	–
Clc1ccc(-c2csc3ncnc(Cl)c23)cc1	–	?	–	16µM	–	–
CCOc1c(Br)cc(C2NS(=O)(=O)N=C3CCCCCN32)cc1OC (stereo unspecified)	–	?	–	16µM	–	–
O=C(NCc1ccccc1)C(C1CC1)n1c(=O)c(-c2cc3ccccc3[nH]2)nc2ccccc21 (stereo unspecified)	·	?	23.1µM	?	?	·
COc1cccc(C2CC(=O)Nc3cc4c(cc32)OCCO4)c1OC (stereo unspecified)	–	21µM	·	18µM	·	–
C=CCN(c1ccc(C(=O)NCCN2CCOCC2)cc1)S(C)(=O)=O	–	–	–	–	–	–
O=C(NCc1cccc(F)c1)C1CCN(c2nn3cc(-c4ccc(F)cc4)nc3s2)CC1	–	–	·	?	·	–
Cc1ccc2c(c1)c(=O)c1ccccc1n2CCCC(=O)Nc1c(F)cccc1F	–	–	·	–	·	–
Cc1ccc(S(=O)(=O)N2CCN(C(=O)c3c(-c4ccccc4)noc3C)CC2)cc1C	–	?	–	–	–	–
Cc1ccc(NC(=O)N2CCCCCC2)cc1C	–	–	–	–	–	–
CCOC(=O)c1cc(C#N)c(N2CCN(C(=O)c3ccccc3)CC2)nc1C(F)(F)F	–	–	–	?	–	–
Cn1c(=O)[nH]c(=O)c2c1nc(N1CCCCCC1)n2CCCSc1nc2ccccc2o1	?	?	–	29µM	–	–
COc1ccc(-c2ccc3c(c2)S(=O)(=O)c2cccc(C(=O)NC[C@@H]4CCCO4)c2C3=O)cc1OC	–	?	–	?	–	–
CCOC(=O)CNc1nc(Cl)nc(Nc2ccc(C)cc2)n1	–	–	–	?	–	–
CCCn1nc(C(=O)Nc2ccc(-n3cnnn3)cc2)c2ccccc2c1=O	–	?	–	12µM	–	–
CC(C)n1nc(C(=O)Nc2cccc(S(=O)(=O)N3CCOCC3)c2)c2ccccc2c1=O	–	21µM	–[9.24 µM]	?	–	–
COCc1c(C(=O)N/N=C/c2ccncc2)nnn1-c1nonc1N	–	–	–	–	–	–
COc1ccc(NC(=O)CN(Cc2ccco2)Cc2ccco2)cc1S(=O)(=O)N1CCCCC1	–	23µM	–	?	–	–
COc1ccc(-c2ccc(C(=O)NCCc3ccccc3)c3occc23)c(C)c1	–	20.6µM	?	20.6µM	?	–
CCn1c(-c2csc3c2CCCC3)n[nH]c1=S	–	29.1µM	–	23.1µM	–	–
Cc1cccc(NC(=S)N/N=C/c2cccc(O)c2)c1C	?	2.6µM	?	2.6µM	?	–
CC(C)c1cc(C(=O)N2CCCC(C(=O)c3ccc4ccccc4c3)C2)on1 (stereo unspecified)	–	?	–	26µM	–	–
CCCN1CCN(CC2=C(C(=O)OCC)C(c3cccc(OC)c3OC)NC(=O)N2)CC1 (stereo unspecified)	–	–	·	–	·	–
Cc1cccc(C)c1OCc1nc2c3cnn(-c4ccccc4Br)c3ncn2n1	·	10µM	·	?	·	–
C[C@@H]1CN([C@@H](C)CO)C(=O)c2cccc(NC(=O)c3nc4ccccc4s3)c2O[C@@H]1CN(C)CC1CC1	?	?	–	?	–	–
CCC1CN(Cc2ccc(COC)o2)Cc2cc(OC)ccc2O1 (stereo unspecified)	·	–[9.04 µM]	·	–	·	·
